{"source": "PubChem BioAssay AID620", "about": "(Sanford-Burnham Center for Chemical Genomics, 2007)", "note": "About 360 (0.41%) of roughly 87,000 compounds were called active. This excerpt belongs to a sample that is enriched for actives. A number with no mark means an inactive call. No stated cut-off is given here; in the data, active means cytotoxicity above about 50%; inactive means the rest.", "data": [{"assay": "HT1080 cell viability loss – fluorescence readout (AID 620);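 further: cells exposed to compound overnight then 4 h with Alamar Blue; 0% = vehicle DMSO and 100% = killing control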", "details": "at 10 µM, active compounds read high", "values": [{"smiles": "CCCc1nc2sc3ccccc3c(=O)c2c(=O)n1Cc1ccco1", "cytotoxicity": "21%"}, {"smiles": "N=c1n(CCN2CCOCC2)c2ccccc2n1CC(=O)c1ccc(Cl)c(Cl)c1", "cytotoxicity": "80.5% (active)"}, {"smiles": "Cc1cccc2cc(CN(CCN3CCOCC3)C(=O)Nc3ccccc3F)c(=O)[nH]c12", "cytotoxicity": "13.6%"}, {"smiles": "Cc1ccc(-c2csc3ncn(/N=C/N(C)C)c(=O)c23)o1", "cytotoxicity": "1.3%"}, {"smiles": "CC(=O)c1ccc(NC(=O)c2ccn[nH]2)cc1", "cytotoxicity": "-0.3%"}, {"smiles": "CCCCCCCCCn1c2c(c(=N)c3c1CCC3)CCC2", "cytotoxicity": "51.6% (active)"}, {"smiles": "COc1ccc(OCCSc2nnc3sc4ccccc4n23)cc1", "cytotoxicity": "-2.4%"}, {"smiles": "COc1ccc(OC)c(Nc2cc(-c3ccccc3)nc(N)n2)c1", "cytotoxicity": "56.1% (active)"}, {"smiles": "Cn1c(/C=C/c2ccc([N+](=O)[O-])o2)nc2ccccc2c1=O", "cytotoxicity": "85.1% (active)"}, {"smiles": "Nc1ccc(Br)c2c1C(=O)c1ccccc1C2=O", "cytotoxicity": "-18.1%"}, {"smiles": "CCOC(=O)N1CCN(S(=O)(=O)c2ccc(OCC)c(C)c2)CC1", "cytotoxicity": "4.4%"}, {"smiles": "Cn1c(=O)c2c(nc(SCCN3CCOCC3)n2Cc2ccc(Cl)cc2)n(C)c1=O", "cytotoxicity": "-7%"}, {"smiles": "Cc1cc(=O)oc2cc(OCC3CC(c4ccc(Cl)cc4)=NO3)ccc12", "note": "(stereo not given)", "cytotoxicity": "-6.9%"}, {"smiles": "COc1ccc(-c2cc(C(F)(F)F)nc(S(C)(=O)=O)n2)cc1OC", "cytotoxicity": "10.4%"}, {"smiles": "COc1ccccc1N1CCN(C(=O)c2cc3sccc3n2C)CC1", "cytotoxicity": "-5.4%"}, {"smiles": "Cc1nn(Cc2n[nH]c(=S)n2Cc2ccccc2)c(C)c1Cl", "cytotoxicity": "-7%"}, {"smiles": "COc1cccc(C2N(c3ccccn3)C(=O)C3CCCN32)c1OC", "note": "(stereo not given)", "cytotoxicity": "-9.8%"}, {"smiles": "COc1ccc(OC)c(NC(=O)CN(c2ccc(C)cc2)S(=O)(=O)c2c(C)noc2C)c1", "cytotoxicity": "2.3%"}, {"smiles": "CNC(=O)c1ncnnc1N(C)C(=O)NCc1ccccc1", "cytotoxicity": "-2.1%"}, {"smiles": "O=S(=O)(c1cccc(-c2nc3ccccc3s2)c1)N1CCOCC1", "cytotoxicity": "-1%"}, {"smiles": "CC(C)=CCC/C(C)=C/CCC(C)NCCN1CCNCC1", "note": "(stereo not given)", "cytotoxicity": "6.9%"}, {"smiles": "CCOC(=O)CNc1c(-c2ccc(O)cc2)nc2ccc(Cl)cn12", "cytotoxicity": "36.6%"}, {"smiles": "N#CC1=C(N)Oc2cc3ccccc3cc2C1c1cccnc1", "note": "(stereo not given)", "cytotoxicity": "47.6%"}, {"smiles": "O=C(CN1CCc2ccccc2C1)Nc1ccc(Br)cc1", "cytotoxicity": "-3.2%"}, {"smiles": "CC(C)CC(C(=O)NC1CCCC1)N(Cc1cccs1)C(=O)c1snc(C(N)=O)c1N", "note": "(stereo not given)", "cytotoxicity": "-7.5%"}, {"smiles": "COn1c(=O)c(-c2cccs2)[n+]([O-])c2ccccc21", "cytotoxicity": "-15.3%"}, {"smiles": "COc1ccc(C2CC(=O)c3c(C)nc(N4CCN(Cc5ccccc5)CC4)nc3C2)cc1OC", "note": "(stereo not given)", "cytotoxicity": "-20.1%"}, {"smiles": "COc1ccc2nc(NCc3ccccc3)[nH]c2c1", "cytotoxicity": "24.9%"}, {"smiles": "Cc1cc(C)c2c(c1)cc(C)c1nnc(SCC(=O)Nc3cc(C)on3)n12", "cytotoxicity": "20.3%"}, {"smiles": "O=C(CSc1nc2ccccc2[nH]1)Nc1cc(C(F)(F)F)ccc1N1CCOCC1", "cytotoxicity": "-2.4%"}, {"smiles": "COc1ccc(C2=NOC(C(=O)NCc3cccs3)C2)cc1", "note": "(stereo not given)", "cytotoxicity": "7.4%"}, {"smiles": "CC1=CC(C)(C)N(S(=O)(=O)c2ccc(F)cc2)c2ccc(C)cc21", "cytotoxicity": "61% (active)"}, {"smiles": "Clc1cccc(-c2nnc(SC/C=C/c3ccccc3)n2Cc2ccco2)c1", "cytotoxicity": "-0.5%"}, {"smiles": "CCOC(=O)c1c(C)sc2c1N(C(=O)CN1CCOCC1)c1cc(Cl)ccc1S2", "cytotoxicity": "12.4%"}, {"smiles": "c1ccc2[nH]c(CSc3nc4ccccc4s3)nc2c1", "cytotoxicity": "-3.3%"}, {"smiles": "CCN(Cc1ccccc1)S(=O)(=O)c1ccc(S(=O)(=O)N(Cc2ccccn2)Cc2ccco2)cc1", "cytotoxicity": "11.3%"}, {"smiles": "c1cc2c(cc1C1CCCCC1)c1c3n2CCCNC3CCC1", "note": "(stereo not given)", "cytotoxicity": "69.7% (active)"}, {"smiles": "Cc1ccc(Cn2c(-n3nc(C)cc3C)nc3c2c(=O)[nH]c(=O)n3C)cc1", "cytotoxicity": "-7.9%"}, {"smiles": "CCOc1ccc(-c2cnc(SCC(N)=O)nc2N)cc1", "cytotoxicity": "3.8%"}, {"smiles": "COc1ccc(OC)c(-n2nnnc2SCC(=O)Nc2ccc(C(=O)N3CCCCC3)cc2)c1", "cytotoxicity": "-11.6%"}, {"smiles": "Cc1ccc(NC2=NC3(CCCCC3)N=C(N)N2)c(C)c1", "cytotoxicity": "33%"}, {"smiles": "Cc1nc(CSc2nc3[nH]ncc3c(=O)n2-c2ccccc2)cs1", "cytotoxicity": "-1.5%"}, {"smiles": "Cc1cc(N)n(-c2ncnc3scc(-c4ccc(Cl)cc4)c23)n1", "cytotoxicity": "7.2%"}, {"smiles": "O=C(Nc1ccc(N2CCN(C(=O)c3ccco3)CC2)c(Cl)c1)c1c(F)c(F)c(F)c(F)c1F", "cytotoxicity": "-3%"}, {"smiles": "CCOc1ccccc1N1CC(O)=C(c2nc3ccccc3s2)C1=N", "cytotoxicity": "68.7% (active)"}, {"smiles": "CCCOc1ccc2ccccc2c1/C=N/n1c(C)nnc1-n1nc(C)cc1C", "cytotoxicity": "61.6% (active)"}, {"smiles": "O=C(NCc1cccs1)C1CC(c2ccccc2O)=NO1", "note": "(stereo not given)", "cytotoxicity": "-1.4%"}, {"smiles": "O=C(CSc1oc(-c2ccc(F)cc2)nc1S(=O)(=O)c1ccc(F)cc1)NCC1CCCO1", "note": "(stereo not given)", "cytotoxicity": "4.4%"}, {"smiles": "CN(C)S(=O)(=O)c1cccc(-c2nnc(-c3ccccc3)o2)c1", "cytotoxicity": "-8%"}, {"smiles": "CCOC(=O)c1[nH]c(C)c(C(=O)Nc2ccc(C)c(C)c2)c1C", "cytotoxicity": "-11.9%"}, {"smiles": "CCNc1nc(NC(C)C)nc(NS(=O)(=O)c2ccc(Cl)cc2)n1", "cytotoxicity": "-8.8%"}, {"smiles": "CCOCC(=O)Nc1nnc(COc2ccc(Cl)cc2)s1", "cytotoxicity": "17.8%"}, {"smiles": "CCN(CC)CC(=O)c1c[nH]c2ccccc12", "cytotoxicity": "3.6%"}, {"smiles": "Nc1[nH]c(=S)[nH]c(=O)c1-c1ccccc1", "cytotoxicity": "-5%"}, {"smiles": "Cc1ccc(C(=O)N2CCN(c3cccc(Cl)c3)CC2)cc1C", "cytotoxicity": "-5.4%"}, {"smiles": "CNS(=O)(=O)c1ccc(Oc2ccc(S(=O)(=O)NC)cc2)cc1", "cytotoxicity": "-5.5%"}, {"smiles": "O=C(c1cccs1)N(Cc1ccco1)Cc1cc2ccccc2[nH]c1=O", "cytotoxicity": "-4.8%"}, {"smiles": "COCCn1c(SCC(=O)NCc2cccs2)nnc1-c1ccc(OC)cc1", "cytotoxicity": "7.9%"}, {"smiles": "C[C@@H](NC(=O)c1coc(=O)c(Br)c1)c1ccccc1", "cytotoxicity": "2.9%"}, {"smiles": "CCOC(=O)c1ccccc1Nc1cn(C(C)=O)c2ccccc12", "cytotoxicity": "53.7% (active)"}, {"smiles": "Cc1cc(C(=O)OCC(=O)NCc2ccco2)c(C)n1-c1ccccc1", "cytotoxicity": "62.1% (active)"}, {"smiles": "Nc1ccc(C(=O)n2c3ccccc3c3ccccc32)cc1", "cytotoxicity": "52.6% (active)"}, {"smiles": "CCOC(=O)/C(=C/Nc1ccccc1)[N+](=O)[O-]", "cytotoxicity": "-10.2%"}, {"smiles": "Cn1c(Cn2nnc3ccccc32)nnc1SCC(=O)NCc1ccc2c(c1)OCO2", "cytotoxicity": "-4.4%"}, {"smiles": "N#CC1=C2C=CC=CN2CC1=O", "cytotoxicity": "-0.7%"}]}]}
